{"source": "paper PMC4336329", "about": "(PLoS ONE, 2015)", "note": "About 14,000 (4.5%) of roughly 310,000 compounds showed an effect of 50% or more. The effect is printed as a negative number. This is one part of a sample in which strong results are shown more often than they occur.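 Note: peak tail current of the secondary pulse compared with the same well before compound.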", "data": [{"target": "human ether-à-go-go-related gene (hERG) potassium channel (human, UniProt Q12809)", "sequence (Q12809 whole entry, looked up)": "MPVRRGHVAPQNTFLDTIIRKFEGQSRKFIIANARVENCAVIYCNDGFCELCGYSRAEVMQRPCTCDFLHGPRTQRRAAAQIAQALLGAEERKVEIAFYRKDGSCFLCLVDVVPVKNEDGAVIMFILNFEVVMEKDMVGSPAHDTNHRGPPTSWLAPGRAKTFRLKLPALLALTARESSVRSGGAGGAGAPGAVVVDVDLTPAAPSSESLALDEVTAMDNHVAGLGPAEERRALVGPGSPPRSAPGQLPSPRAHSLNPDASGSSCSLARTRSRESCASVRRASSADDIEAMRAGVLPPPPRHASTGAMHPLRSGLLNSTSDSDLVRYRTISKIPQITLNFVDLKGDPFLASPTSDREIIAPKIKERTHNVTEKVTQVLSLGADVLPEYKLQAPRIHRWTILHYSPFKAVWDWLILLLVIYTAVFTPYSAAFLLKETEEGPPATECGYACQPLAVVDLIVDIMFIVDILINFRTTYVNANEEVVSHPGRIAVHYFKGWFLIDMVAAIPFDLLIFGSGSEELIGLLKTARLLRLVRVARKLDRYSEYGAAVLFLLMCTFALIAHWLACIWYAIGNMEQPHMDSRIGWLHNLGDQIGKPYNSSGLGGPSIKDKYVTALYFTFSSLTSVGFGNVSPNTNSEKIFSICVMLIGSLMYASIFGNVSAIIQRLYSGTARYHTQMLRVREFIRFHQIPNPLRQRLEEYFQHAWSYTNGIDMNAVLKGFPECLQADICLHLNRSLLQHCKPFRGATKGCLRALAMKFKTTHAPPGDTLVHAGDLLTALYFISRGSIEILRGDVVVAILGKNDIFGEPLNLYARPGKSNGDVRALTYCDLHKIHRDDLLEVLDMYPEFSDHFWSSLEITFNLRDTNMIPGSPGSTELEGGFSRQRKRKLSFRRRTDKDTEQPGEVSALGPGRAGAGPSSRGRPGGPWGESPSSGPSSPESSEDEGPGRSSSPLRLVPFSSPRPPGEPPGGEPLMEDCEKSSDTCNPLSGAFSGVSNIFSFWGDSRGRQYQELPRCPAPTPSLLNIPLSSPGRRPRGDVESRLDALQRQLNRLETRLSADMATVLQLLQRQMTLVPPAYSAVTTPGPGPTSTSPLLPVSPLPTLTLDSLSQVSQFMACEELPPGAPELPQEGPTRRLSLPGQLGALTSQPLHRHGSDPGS", "assay": "primary screen, population patch clamp on CHO cells stably expressing hERG; higher = less effect of the substance", "units": {"hERG current change (%, negative = inhibition) at 10uM": "%"}, "values": [{"smiles": "COc1ccc(N2C(=O)C3CCCN3C2c2ccccc2)cc1Cl", "note": "(centres unmarked)", "hERG current change (%, negative = inhibition) at 10uM": 7.28}, {"smiles": "O=C1NCCCc2nc(Oc3ccccc3)sc21", "hERG current change (%, negative = inhibition) at 10uM": 0.239}, {"smiles": "COc1ccc(OC)c(NC(=O)COC(=O)CN2C(=O)NC3(CCCC3)C2=O)c1", "hERG current change (%, negative = inhibition) at 10uM": 7.58}, {"smiles": "CSCC[C@H](NC(=O)c1nn(C)c(=O)c2ccccc12)c1nc2ccccc2[nH]1", "hERG current change (%, negative = inhibition) at 10uM": -3.07}, {"smiles": "O=C1c2ccccc2NC(c2ccc3c(c2)OCCO3)N1c1ccc2c(c1)OCCO2", "note": "(centres unmarked)", "hERG current change (%, negative = inhibition) at 10uM": 10.9}, {"smiles": "CCCn1c(N)c(N(CCOC)C(=O)c2cc(C)cc(C)c2)c(=O)[nH]c1=O", "hERG current change (%, negative = inhibition) at 10uM": 16.4}, {"smiles": "CCn1c(CSc2nc3ccccc3s2)nnc1SCC(=O)c1ccc2c(c1)OCCO2", "hERG current change (%, negative = inhibition) at 10uM": -10.5}, {"smiles": "Cc1ccc2c(C(=O)N3CCN(c4ccccc4)CC3)cc(-c3cccnc3)nc2c1C", "hERG current change (%, negative = inhibition) at 10uM": 4.03}, {"smiles": "O=C(CCN1C(=O)C2C3CCC(C3)C2C1=O)OCC(=O)c1ccc(Br)cc1", "note": "(centres unmarked)", "hERG current change (%, negative = inhibition) at 10uM": -30.2}, {"smiles": "CCOC(=O)Nc1cccc(NC(=O)c2cc(OC)cc(OC)c2)c1", "hERG current change (%, negative = inhibition) at 10uM": -53.7}, {"smiles": "CCOCCCNC(=O)CN1C(=O)/C(=C/c2ccccc2C)Sc2ccccc21", "hERG current change (%, negative = inhibition) at 10uM": -8.45}, {"smiles": "Cc1c(C(=O)N(C)Cc2ccc(OC(F)F)cc2)oc2ccccc12", "hERG current change (%, negative = inhibition) at 10uM": -69.9}, {"smiles": "Cc1cccc(NS(=O)(=O)c2ccc(C(=O)NCC(c3ccco3)N3CCCCC3)cc2)c1C", "note": "(centres unmarked)", "hERG current change (%, negative = inhibition) at 10uM": -55.6}, {"smiles": "CCOC(=O)C1CCN(C(C(=O)NC2CCCC2)c2ccc(C)cc2)CC1", "note": "(centres unmarked)", "hERG current change (%, negative = inhibition) at 10uM": -21.8}, {"smiles": "CN(C)/C=C(\\C#N)C(=O)N/N=C/c1ccc(F)cc1", "hERG current change (%, negative = inhibition) at 10uM": -10.1}, {"smiles": "O=C1C(C=NCc2ccncc2)=C(O)c2ccccc21", "hERG current change (%, negative = inhibition) at 10uM": -9.12}, {"smiles": "Cc1cc(=O)oc2cc(OCC(O)CN3CCN(c4ccccc4)CC3)ccc12.Cl", "note": "(centres unmarked)", "hERG current change (%, negative = inhibition) at 10uM": -47.4}, {"smiles": "COc1cccc(C2c3[nH]c4ccccc4c3C[C@H]3C(=O)N(CCCO)CC(=O)N23)c1OC", "note": "(some centres unmarked)", "hERG current change (%, negative = inhibition) at 10uM": -6.83}, {"smiles": "COc1ccc(C(NC(=O)C2C3C=CC(C3)C2C(=O)O)c2ccccc2)cc1", "note": "(centres unmarked)", "hERG current change (%, negative = inhibition) at 10uM": -4.58}, {"smiles": "Cc1cc(CNC(=O)c2cccc([N+](=O)[O-])c2)c2ccccc2n1", "hERG current change (%, negative = inhibition) at 10uM": 6.72}, {"smiles": "O=C(C1COc2ccccc2O1)N1CCN(Cc2ccccc2)CC1", "note": "(centres unmarked)", "hERG current change (%, negative = inhibition) at 10uM": -7.63}, {"smiles": "CCOC(=O)N1CCN(C(=O)COc2ccc3c(c2)C(=O)CC2(CCN(C(C)=O)CC2)O3)CC1", "hERG current change (%, negative = inhibition) at 10uM": -2.13}, {"smiles": "CNC(=S)N/N=C/c1cccc(OCc2ccccc2F)c1", "hERG current change (%, negative = inhibition) at 10uM": 18.3}, {"smiles": "COc1ccc(C2CC(c3ccc(OC)cc3)n3nc(NC(=O)c4cccs4)nc3N2)cc1", "note": "(centres unmarked)", "hERG current change (%, negative = inhibition) at 10uM": -13.9}, {"smiles": "COc1ccc2c(c1)C=C(CN1CCC(CO)(CCc3ccccc3)CC1)CO2", "hERG current change (%, negative = inhibition) at 10uM": -77.1}, {"smiles": "Cc1cc(S(=O)(=O)Nc2ccc(C(=O)N3CCN(C(=O)c4ccco4)CC3)cc2)ccc1F", "hERG current change (%, negative = inhibition) at 10uM": -64.4}, {"smiles": "COc1ccc(S(=O)(=O)N2CCN(Cc3cc(OC)c(OC)cc3OC)CC2)cc1.O=C(O)C(=O)O", "hERG current change (%, negative = inhibition) at 10uM": -11.5}, {"smiles": "CC(O)CNc1nc2c(c(=O)n(C)c(=O)n2C)n1Cc1cccc(C(F)(F)F)c1", "note": "(centres unmarked)", "hERG current change (%, negative = inhibition) at 10uM": -12.9}, {"smiles": "COc1ccc(CNC(=O)CN(CCC(C)C)S(=O)(=O)c2ccc3c(c2)OCCO3)cc1", "hERG current change (%, negative = inhibition) at 10uM": -7.73}, {"smiles": "COc1cc(NC(=O)CN2C(=O)NC3(CCOc4ccccc43)C2=O)cc(OC)c1", "note": "(centres unmarked)", "hERG current change (%, negative = inhibition) at 10uM": -3.2}, {"smiles": "COc1cccc(OC)c1NC(=O)CN1CCC(NC(=O)c2cccc(F)c2)CC1", "hERG current change (%, negative = inhibition) at 10uM": 1.5}, {"smiles": "CCN(CC)CCSc1nnc2c3ccccc3n(Cc3ccccc3)c2n1", "hERG current change (%, negative = inhibition) at 10uM": -75.4}, {"smiles": "CCCCN(CCCC)CCCN1CC(=O)N2[C@@H](Cc3c([nH]c4ccccc34)C2(C)C)C1=O", "hERG current change (%, negative = inhibition) at 10uM": -73.2}, {"smiles": "CCN1CCc2c(sc(NC(=O)c3ccc(S(=O)(=O)N4CCOCC4)cc3)c2C(=O)OC)C1.Cl", "hERG current change (%, negative = inhibition) at 10uM": -42.2}, {"smiles": "CCn1cc(C(=O)NC(=S)Nc2ccccc2Br)cn1", "hERG current change (%, negative = inhibition) at 10uM": 3.21}, {"smiles": "Br.N=c1n(CCN2CCOCC2)c2ccccc2n1CC(=O)c1ccc(Cl)c(Cl)c1", "hERG current change (%, negative = inhibition) at 10uM": -73.2}, {"smiles": "Cc1ccc(C)c(N2CCN(S(=O)(=O)c3ccc4c(c3)C(C)(C)C(=O)N4C)CC2)c1", "hERG current change (%, negative = inhibition) at 10uM": 3.88}, {"smiles": "COC(CNC(=O)C1CCCN1C(=O)OCc1ccccc1)OC", "note": "(centres unmarked)", "hERG current change (%, negative = inhibition) at 10uM": 5.41}, {"smiles": "COc1ccc(OCCNC(=O)/C=C/c2ccc([N+](=O)[O-])cc2)cc1", "hERG current change (%, negative = inhibition) at 10uM": -64.7}, {"smiles": "CCCn1nnc(NC(=O)c2ccc(-c3cccc(Cl)c3)o2)n1", "hERG current change (%, negative = inhibition) at 10uM": -55.3}, {"smiles": "CN1C(=O)N(C)C(=O)C(CCc2ccccn2)(CCc2ccccn2)C1=O", "hERG current change (%, negative = inhibition) at 10uM": 3.54}, {"smiles": "CCOC(=O)C1CCN(c2ncnc3c2cnn3-c2ccc(OC)cc2)CC1", "hERG current change (%, negative = inhibition) at 10uM": -16.2}, {"smiles": "COc1ccc(CNCCC(c2ccccc2)C2CCOC(C)(C)C2)cc1", "note": "(centres unmarked)", "hERG current change (%, negative = inhibition) at 10uM": -52.1}, {"smiles": "Cc1nn(-c2ccccc2)c(C)c1/C=N\\NS(=O)(=O)c1ccc(Cl)cc1", "hERG current change (%, negative = inhibition) at 10uM": -17.7}, {"smiles": "N/C(=N\\OC(=O)c1ccc(Cl)c(Cl)c1)c1ccccn1", "hERG current change (%, negative = inhibition) at 10uM": 3.76}, {"smiles": "O=C(c1ccc(-c2ccc([N+](=O)[O-])cc2)o1)N1CCCCCCC1", "hERG current change (%, negative = inhibition) at 10uM": -22.7}, {"smiles": "CCN1CCN(CCCNC(=O)c2cc3cc4ccc(OC)cc4nc3o2)CC1", "hERG current change (%, negative = inhibition) at 10uM": -17.1}, {"smiles": "CCc1cccc2c1Sc1ccccc1CC2N1CCNCC1.CS(=O)(=O)O", "note": "(centres unmarked)", "hERG current change (%, negative = inhibition) at 10uM": -31.1}, {"smiles": "Cn1c(=O)oc2cc(S(=O)(=O)CCC(=O)NCCc3ccccc3)ccc21", "hERG current change (%, negative = inhibition) at 10uM": 7.46}, {"smiles": "O=C(CN(CC1CCCO1)C(=O)CNS(=O)(=O)c1ccc(F)cc1)NCc1ccccc1", "note": "(centres unmarked)", "hERG current change (%, negative = inhibition) at 10uM": 7.27}, {"smiles": "c1ccc(C2CC(c3ccccc3)n3ncnc3N2)cc1", "note": "(centres unmarked)", "hERG current change (%, negative = inhibition) at 10uM": -17.3}, {"smiles": "COc1ccc(CC(C)N2CCN(Cc3ccccc3)CC2)cc1OC", "note": "(centres unmarked)", "hERG current change (%, negative = inhibition) at 10uM": -33.1}, {"smiles": "CC(=O)N1CCN(C(=O)COc2ccc(N(C)S(=O)(=O)c3cccs3)cc2)CC1", "hERG current change (%, negative = inhibition) at 10uM": -14.7}, {"smiles": "O=C(/C=C/c1cccc(F)c1)NC1CCN(Cc2ccccc2)CC1", "hERG current change (%, negative = inhibition) at 10uM": -70.6}, {"smiles": "CSc1ccccc1NC(=O)CN(C)CC(=O)Nc1ccc(Cl)cc1[N+](=O)[O-]", "hERG current change (%, negative = inhibition) at 10uM": -31.6}, {"smiles": "C=CCn1c(O)c(C=NC2CCN(Cc3ccccc3)CC2)c(=O)[nH]c1=O", "hERG current change (%, negative = inhibition) at 10uM": -33.5}]}]}
